Screening results from PubChem BioAssay.
Nrf2 activator – qHTS of Nrf2 Activators; AREc32 ARE-luciferase reporter (MCF7-derived line), luminescence, 24 h; Potency, µM (titrated, usually from 46.1 µM), hits mostly activators; 410,000 tested, 0.31% active; note: nearly all actives have a fitted effect of over 65% in size
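AREc32 cells carrying an ARE-driven firefly luciferase, 1000 cells/well in OPTI-MEM with 5% FBS, dosed after overnight attachment and incubated 24 hr at 37 deg C. Steady-Glo luminescence read after 30 min at RT.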
Nrf2 inh – Nrf2 qHTS screen for inhibitors; A549 ARE-Fluc reporter, luciferase luminescence, 18-24 h; Potency, µM (series often up to 46 µM), actives largely listed as inhibitors; 360,000 tested, 2.1% active; AID 504444, 2011; note: nearly all actives have a fitted effect of over 60% in size
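A549 ARE_Fluc cells (5000/well, 5% FBS OPTI-MEM) pre-incubated 2 h, then treated with compounds 18-24 h at 37C/5% CO2 in concentration-response. CellTiter-Fluor viability read first; BugLite luciferase luminescence after 15 min at room temperature gives Nrf2 activity.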
S2 tox – Viability Counterscreen for Primary qHTS for Inhibitors of ATXN expression. S2 cells (HEK-293 line with an ATXN2-luciferase reporter) viability, CellTiter-Fluor protease fluorescence, 24 h. Potency, µM (series often up to 56.7 µM), usual class: cytotoxic. 400,000 tested, 0.49% active; note: nearly all actives have a fitted effect of over 40% in size
A549 viability – Nrf2 qHTS screen for inhibitors: counterscreen for cytotoxicity. A549 ARE-Fluc cells, CellTiter-Fluor viability, 18-24 h. Potency, µM (highest dose often 46 µM), hits mostly inhibitors. 390,000 tested, 0.16% active. AID 504648, 2011
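A549 ARE-Fluc cells in 5% FBS OPTI-MEM, 5000 cells/well, rested 2 h then exposed to compounds in concentration-response for 18-24 h at 37 °C. Viability by CellTiter-Fluor fluorescence (Ex 405/Em 525) after 30 min; luciferase luminescence (BugLite, 15 min, RT) read afterwards.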
ATXN2 expr inh – Primary qHTS for Inhibitors of ATXN expression; HEK-293 ATXN2-luciferase reporter, luminescence, 24 h; Potency, µM (titrated, usually from 57 µM), most hits filed as inhibitors; 360,000 tested, 0.72% active; AID 1745845, 2022; note: nearly all actives have a fitted effect of over 55% in size
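ATXN2-luciferase reporter cells (luciferase flanked by upstream and downstream ATXN2 gene portions) were treated 24 h at 37 °C with compounds at up to 57 uM. SteadyGlo luminescence gave expression; GF-AFC fluorescence gave viability.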
Of the large screens only hits and unclear results are named; the others gave an inactive call; ! = a repeat was not active. Only some compounds are listed: those with a hit (about 2.9% of all), similar ones and a draw of the others. Calls come from the whole dose curve; as a rule, active = well fitted curve in the direction sought with a large enough effect; inconclusive = small, poorly fitted or top-dose-only effect, or another doubt; inactive = no such curve, though single readings can be large; an effect the other way counts as inactive or inconclusive.

Cc1nc(NC(=O)/C=C/c2ccccc2)n[nH]1	Nrf2 activator 7.08µM
O=C(/C=C/c1ccco1)NC(=S)Nc1ccccc1O	Nrf2 inh inconclusive
COc1ccc(OC2C(=O)N(Cc3ccc4c(c3)OCO4)C2c2cccs2)cc1 (stereo unspecified)	Nrf2 inh 13µM
COc1ccccc1Oc1ncnc2sccc12	none
Cc1ccccc1-c1ccc(CN2CCc3nnc(CNC(=O)c4ccccn4)n3CC2)cc1	none (no result: Nrf2 activator, Nrf2 inh, A549 viability, ATXN2 expr inh)
CN(C)CCCN(C(=O)c1ccc(Cl)s1)c1nc2cc3c(cc2s1)OCO3	S2 tox 28.2µM, ATXN2 expr inh inconclusive
Cc1ccccc1C(=O)Nc1ccc2oc(-c3ccc(Cl)c(Cl)c3)nc2c1	none
Cc1cc(Cl)c(S(=O)(=O)N2CCCCCC2)cc1OCC(=O)NC1CCCCC1	none (no result: S2 tox, ATXN2 expr inh)
O=Cc1ccc2ccc3cccnc3c2n1	none
CC(C)(C)OC(=O)CNC(=O)c1[nH]cnc1C(=O)NCCCCCNC(=O)OC(C)(C)C	Nrf2 inh 25.9µM, S2 tox inconclusive, ATXN2 expr inh inconclusive
CN(C)CC(C)(O)c1ccc2c(c1)CN(Cc1cnn(-c3ccccc3)c1)CCO2 (stereo unspecified)	none (no result: Nrf2 activator, Nrf2 inh, A549 viability, ATXN2 expr inh)
CC(C)Cn1c(/C=C/c2ccco2)nc2ccccc21	Nrf2 activator 13µM
C=CCNC(=O)C1CC1(c1cccc(C)c1)c1cccc(C)c1 (stereo unspecified)	none
CC(Oc1ccc(Br)cc1Cl)C(=O)Nc1ccncc1 (stereo unspecified)	Nrf2 inh 21µM, ATXN2 expr inh inconclusive
CCc1cccc(-n2c(=O)c3cccnc3n2CC(=O)Nc2ccc(OC)c(Cl)c2)c1	Nrf2 inh 8.2µM (no result: S2 tox, ATXN2 expr inh)
COc1ccc(CN(Cc2ccccc2)C(=O)C2CC2)cc1COc1ccc(NC(C)=O)cc1	Nrf2 inh 20.6µM (no result: Nrf2 activator, S2 tox, ATXN2 expr inh)
Cc1ccc(/C=C(\C#N)C(=O)Nc2ccccn2)o1	Nrf2 activator 14.1µM, Nrf2 inh inconclusive
Cc1ccc(NC(=O)C(C)c2ccc(-c3ccccc3)c(F)c2)cc1 (stereo unspecified)	Nrf2 inh 15µM, A549 viability inconclusive
O=C(COC(=O)c1nc(Cl)ccc1Cl)c1ccc[nH]1	none
COc1ccccc1NC(=O)Nc1nc(CC(=O)N2CCN(c3ccccc3)CC2)cs1	Nrf2 inh 7.3µM, ATXN2 expr inh inconclusive
Cc1ccc(S(=O)(=O)n2nccc2-c2c(-c3ccccc3)noc2C)cc1	Nrf2 inh 18.4µM
N#Cc1ccccc1NC(=O)COC(=O)c1cccs1	Nrf2 inh inconclusive
COc1ccc(CN2CCCC(n3cc(C(=O)N4CCCCC4)nn3)C2)c(OC)c1 (stereo unspecified)	none (no result: Nrf2 activator, Nrf2 inh, A549 viability, ATXN2 expr inh)
COc1ccc(C(=O)N2CCC(c3nc(-c4ccc(S(=O)(=O)N5CCCC5)cc4)no3)CC2)cc1	Nrf2 inh 20.6µM, A549 viability inconclusive (no result: S2 tox, ATXN2 expr inh)
Cc1ccc(C2CC(c3cccs3)=NN2C(=O)CSC2=NCCS2)cc1 (stereo unspecified)	Nrf2 inh 16µM, S2 tox inconclusive
COc1ccc(OC)c2nc3c(C(=O)NCCN(C)C)cccc3nc12	Nrf2 inh 5.8µM, S2 tox inconclusive, A549 viability 16µM, ATXN2 expr inh inconclusive
Cc1ccc2nc(N(CCCN(C)C)C(=O)c3ccc(Br)s3)sc2c1	S2 tox 22µM!, ATXN2 expr inh inconclusive
CCCCNC(=S)NCCCc1cnc[nH]1	none (no result: Nrf2 activator, S2 tox, ATXN2 expr inh)
Cc1ccc(-c2cc(-c3ccco3)c3c(N)c(C(=O)NN)oc3n2)cc1	Nrf2 inh 8.2µM (no result: S2 tox, ATXN2 expr inh)
COC(=O)C1=C(C)N(Cc2ccccc2)C(=NCCc2cccnc2)N[C@H]1c1ccccc1	S2 tox inconclusive, ATXN2 expr inh inconclusive
COc1ccc(N(/N=C2\Sc3ccccc3C2=O)C(C)=O)cc1	none
CCc1nc(SCC(=O)Nc2ccc(NC(C)=O)cc2)n[nH]1	none
Cc1cnc(-n2ncc(C(=O)NC(C)(C)CO)c2-c2cccs2)nc1-c1ccc(F)cc1	none (no result: Nrf2 activator, Nrf2 inh, A549 viability, ATXN2 expr inh)
C=CC[C@H](CC(=O)N(CCO)Cc1ccccc1)C(=O)N[C@H](COC(=O)[C@H](CC=C)CC(=O)OC(C)(C)C)Cc1c[nH]c2ccccc12	Nrf2 inh inconclusive, S2 tox 22µM, A549 viability inconclusive, ATXN2 expr inh inconclusive
CC(=O)c1cccc(NC(=O)CSc2ccc(-c3ccccn3)nn2)c1	Nrf2 inh 21µM, ATXN2 expr inh inconclusive
COc1ccc(-c2cc(C(C)=O)c(C)n2CCC(=O)Nc2ccc(C(F)(F)F)cc2)cc1	none (no result: Nrf2 inh, S2 tox, ATXN2 expr inh)
Cc1ccc(C2C3=C(CC(C)(C)CC3=O)N=C3c4ccccc4C(=O)C32)cc1 (stereo unspecified)	Nrf2 inh inconclusive, S2 tox inconclusive, A549 viability inconclusive, ATXN2 expr inh inconclusive
Cc1ccc(S(=O)(=O)NCc2ccc(C(=O)N3CCN(c4ccccc4)CC3)cc2)cc1	Nrf2 inh 23µM
O=C1Cc2cc(S(=O)(=O)N3CCN(c4ccccc4)CC3)ccc2N1	none
CC(C)(C(=O)NCC(F)(F)C(F)(F)F)C(=O)N[C@@H]1C(=O)Nc2ccccc2-c2ccccc21	none (no result: Nrf2 activator, Nrf2 inh, S2 tox, A549 viability)
NC(=O)c1ccc(N(C(N)=O)c2c(F)cccc2F)nc1-c1ccc(F)cc1F	none (no result: Nrf2 activator, Nrf2 inh, S2 tox, A549 viability)
COc1ccc(OC)c(CCNC(=O)c2c(C)oc3ncn(CC(C)C)c(=O)c23)c1	S2 tox inconclusive
COc1ccc(CN(Cc2ccccc2)C(C)=O)cc1COc1ccc(NC(C)=O)cc1	none (no result: Nrf2 activator, S2 tox, ATXN2 expr inh)
O=C(NCCCN1CCN(c2ccc(F)cc2)CC1)c1cc2c(Cl)nc3ccccc3c2s1	none
Cc1ccc2nc(N(CCCN(C)C)C(=O)c3ccco3)sc2c1	S2 tox inconclusive
Cc1cc2c(cc1C)N(C(=O)CCl)CCN2C(=O)CCl	Nrf2 activator 11.2µM, Nrf2 inh inconclusive, ATXN2 expr inh inconclusive (no result: S2 tox)
COc1ccc(Nc2ncnc3sccc23)cc1OC	Nrf2 inh inconclusive
Cc1ccc(S(=O)(=O)c2ccc([N+](=O)[O-])o2)cc1	Nrf2 activator inconclusive, S2 tox 11µM, A549 viability inconclusive, ATXN2 expr inh 6.7µM
Cc1ccc2oc(C(=O)Nc3cccc(-c4nc5ccccc5s4)c3)c(C)c2c1	Nrf2 inh inconclusive
Cc1ccc(NC(=S)N2CCN(Cc3ccc4c(c3)OCO4)CC2)c(C)c1	Nrf2 inh inconclusive
